Bioassay records from PubChem BioAssay.
The full list was thinned out, with hits kept by preference.
BoNT-F LC inh: BoNT/F light chain protease inhibitors, primary screen, biochemical, flow cytometry, MLPCN library | Botulinum neurotoxin type F light chain protease (Clostridium botulinum) | Multiplex microsphere protease cleavage assay | inhibition, % at 10 µM | hit rate 0.22% among 360,000 | AID 588497, 2011; in the data active means inhibition above about 35%, passing the limit was not always enough; inconclusive means no clear call, values can overlap the other calls
Autofluor counter: compound fluorescence in toxin protease inhibitor counterscreen. hit rate 3.1% among 360,000. compound autofluorescence counterscreen, microsphere flow cytometry; stronger effect = higher value. fluorescence intensity (concentration not given with the values). AID 624483; in the data active means fluorescence intensity above about 16000; inconclusive means no clear call, values can overlap the other calls
BoNT A protease: BoNT/A light chain protease inhibitors, primary screen, biochemical, flow cytometry, MLPCN library; multiplex microsphere protease substrate cleavage; hit rate 0.17% among 360,000; AID 588499, 2011; inhibition, % at 10 µM
Anthrax LF prot: Bacillus anthracis LF protease inhibitors, primary screen, biochemical, multiplex microsphere, MLPCN library | multiplex microsphere protease cleavage assay | inhibition, % at 10 µM | hit rate 0.12% among 360,000 | AID 588501, 2011
Target sequence (P15917 whole entry, looked up): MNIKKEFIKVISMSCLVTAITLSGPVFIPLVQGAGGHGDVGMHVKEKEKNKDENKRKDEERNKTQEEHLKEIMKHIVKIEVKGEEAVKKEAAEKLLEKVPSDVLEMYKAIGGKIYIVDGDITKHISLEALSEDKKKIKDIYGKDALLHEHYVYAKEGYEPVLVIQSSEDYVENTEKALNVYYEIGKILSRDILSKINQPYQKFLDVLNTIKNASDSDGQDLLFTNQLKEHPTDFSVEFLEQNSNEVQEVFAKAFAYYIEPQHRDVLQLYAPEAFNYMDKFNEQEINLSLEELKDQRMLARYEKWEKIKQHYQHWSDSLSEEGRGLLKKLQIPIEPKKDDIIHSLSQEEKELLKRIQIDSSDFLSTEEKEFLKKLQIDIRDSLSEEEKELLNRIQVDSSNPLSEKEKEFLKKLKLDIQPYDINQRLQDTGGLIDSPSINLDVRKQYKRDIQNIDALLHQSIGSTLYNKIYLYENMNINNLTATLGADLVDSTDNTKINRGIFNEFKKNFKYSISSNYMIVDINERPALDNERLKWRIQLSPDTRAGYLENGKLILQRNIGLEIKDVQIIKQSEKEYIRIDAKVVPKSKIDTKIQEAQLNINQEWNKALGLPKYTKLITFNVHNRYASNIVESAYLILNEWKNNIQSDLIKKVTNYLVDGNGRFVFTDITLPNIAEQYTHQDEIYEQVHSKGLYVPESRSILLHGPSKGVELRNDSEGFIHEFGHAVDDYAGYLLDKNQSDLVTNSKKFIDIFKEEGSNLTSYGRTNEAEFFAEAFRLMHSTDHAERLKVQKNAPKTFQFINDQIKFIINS
TcdB GH inh: TcdB glycohydrolase inhibitors, primary screen, biochemical, single point, plate reader. Toxin B (Clostridioides difficile), P18177. TcdB glycohydrolase enzymatic assay. inhibition, % at 9.99 µM. hit rate 0.24% among 350,000. AID 652162, 2013; in the data active means inhibition above about 10%
Of the large screens only hits and unclear results are named; the others gave an inactive call. Unless noted, no stated cut-off is given here; in the data, active means inhibition above about 30%; inconclusive means no clear call, values can overlap the other calls; inactive means below that.

O=C(C1CCC(Cn2c(=S)[nH]c3ccccc3c2=O)CC1)N1CCN(c2ccccn2)CC1 (stereo unspecified)	none
C[C@H]1CN([C@@H](C)CO)S(=O)(=O)c2ccc(-c3ccccc3)cc2O[C@H]1CN(C)C	none (no result: BoNT-F LC inh, Autofluor counter, BoNT A protease, Anthrax LF prot)
COc1ccc(NC(=O)N[C@H]2CC[C@@H](CCNC(=O)CCN3CCCCC3)O[C@H]2CO)cc1	none (no result: BoNT-F LC inh, Autofluor counter, BoNT A protease, Anthrax LF prot)
C/C(CCc1ccc2c(c1)OCO2)=N\N=C1\NC(=O)CC(C(=O)Nc2ccc(Cl)cc2)S1 (stereo unspecified)	Autofluor counter 21037
CCOc1cc(C(=O)N2CCN(C/C=C/c3ccccc3)CC2)cc(OCC)c1OCC	none (no result: TcdB GH inh)
CNC[C@@H]1Oc2cc(C#CCC(C)C)ccc2S(=O)(=O)N([C@H](C)CO)C[C@H]1C	none (no result: BoNT-F LC inh, Autofluor counter, BoNT A protease, Anthrax LF prot)
CCn1cc(C(=O)OCC(=O)Nc2cccc(S(=O)(=O)N3CCOCC3)c2)c(=O)c2ccc(C)nc21	Autofluor counter 16363, BoNT A protease inconclusive (no result: TcdB GH inh)
CCN(CC)C(=O)c1cccc(-c2ccc(OC)cc2)c1	Autofluor counter 21818 (no result: TcdB GH inh)
O=C(Nc1cccs1)NC1CCCC1	none (no result: TcdB GH inh)
C[C@H](CO)N1C[C@H](C)[C@@H](CN(C)C(=O)Nc2ccc(C(F)(F)F)cc2)Oc2ccc(NS(=O)(=O)c3cccs3)cc2CC1=O	none (no result: BoNT-F LC inh, Autofluor counter, BoNT A protease, Anthrax LF prot)
CCOC(=O)N1CCC(Nc2nc(OC)nc(OC)n2)CC1	Autofluor counter 22300, BoNT A protease inconclusive (no result: TcdB GH inh)
CCCN1CCN(C(=O)c2ccc(Sc3ccc(C)cc3)c(NC(C)=O)c2)CC1	Autofluor counter 24723
C[C@@H]1CN([C@@H](C)CO)C(=O)Cc2cc(NC(=O)C3CCCCC3)ccc2O[C@@H]1CN(C)S(=O)(=O)c1ccc(F)cc1	none (no result: BoNT-F LC inh, Autofluor counter, BoNT A protease, Anthrax LF prot)
CCOC(=O)N1CCC(n2c(SCC(=O)NCc3ccccc3)nc3ccccc3c2=O)CC1	none (no result: TcdB GH inh)
CCn1cc([N+](=O)[O-])c(C(=O)Nc2ccn(Cc3ccccc3F)n2)n1	Autofluor counter 23949 (no result: TcdB GH inh)
Cc1nc(NC(=O)/C=C/c2ccccc2)sc1C(=O)Nc1ccc(Cl)cc1	Autofluor counter 23690 (no result: TcdB GH inh)
CC(C)c1ccc(C2OCC(C)([N+](=O)[O-])CO2)cc1 (stereo unspecified)	none
CN1C/C(=C\c2ccc(N3CCOCC3)cc2)C(=O)/C(=C/c2ccc(N3CCOCC3)cc2)C1	BoNT A protease 34, Anthrax LF prot 33 (no result: TcdB GH inh)
C[C@H](CO)N1C[C@H](C)[C@H](CN(C)Cc2cccc(C(F)(F)F)c2)Oc2ncc(C#Cc3ccccc3)cc2C1=O	none (no result: BoNT-F LC inh, Autofluor counter, BoNT A protease, Anthrax LF prot)
Cc1sc(NC(=S)NC(=O)c2ccc(C(C)(C)C)cc2)c(C#N)c1C	Autofluor counter 21363 (no result: TcdB GH inh)
COc1ccccc1CNC(=O)C[C@H]1C[C@@H]2c3cc(NC(=O)CN(C)C)ccc3O[C@@H]2[C@H](CO)O1	none (no result: BoNT-F LC inh, Autofluor counter, BoNT A protease, Anthrax LF prot)
CC(C)Nc1nc(NC(C)C)nc(Oc2ccc(=O)n(C)n2)n1	none
CO[C@@H]1CN(C)C(=O)c2ccc(NC(C)=O)cc2OC[C@H](C)N(C(=O)CN2CCOCC2)C[C@H]1C	none (no result: BoNT-F LC inh, Autofluor counter, BoNT A protease, Anthrax LF prot)
FC(F)(F)c1cccc(NC(=S)NCCc2ccccn2)c1	Autofluor counter 21974 (no result: TcdB GH inh)
COc1cc([N+](=O)[O-])ccc1NC(=O)Oc1ccc(NC(C)=O)cc1	BoNT-F LC inh inconclusive, TcdB GH inh 10
CC1=CC(C)(C)N(C(=O)CSc2nnc(N)s2)c2cc(C)c(C)cc21	Autofluor counter 23062 (no result: TcdB GH inh)
O=C(Nc1ccc(N2CCOCC2)c(Cl)c1)c1ccc2c(c1)OCCO2	TcdB GH inh 21
CCOC(=O)CCc1c(C)nc2ncnn2c1C	Autofluor counter 23382, BoNT A protease inconclusive (no result: TcdB GH inh)
O=C(C[C@H]1C=C[C@H](NC(=O)Nc2cc(F)ccc2F)[C@H](CO)O1)Nc1ccc(-c2ccccc2)cc1	none (no result: BoNT-F LC inh, Autofluor counter, BoNT A protease, Anthrax LF prot)
O=C(Nc1ccc(N2CCOCC2)cc1)Nc1ccc(Cl)c(Cl)c1	Autofluor counter 17169 (no result: TcdB GH inh)
Clc1ccc(CSc2nncn2-c2ccccn2)cc1	Autofluor counter 23849 (no result: TcdB GH inh)
COc1ccc(N2CCN(C(=O)c3ccc(CS(=O)(=O)c4ccc(OC)cc4)o3)CC2)cc1	none
CNC(=O)N(C1=NCC(C)S1)c1ccc(F)cc1F (stereo unspecified)	Autofluor counter 23465, BoNT A protease inconclusive (no result: TcdB GH inh)
CCN1CCN(C(=S)c2ccc(OCC(=O)N3CCOCC3)cc2)CC1	Autofluor counter 19327 (no result: TcdB GH inh)
Clc1ccc(Cn2nnc(-c3ccc(N4CCOCC4)cc3)n2)cc1	none (no result: TcdB GH inh)
C[C@@H]1CN([C@@H](C)CO)C(=O)c2cc(NC(=O)Cn3cnnn3)ccc2O[C@@H]1CN(C)C(=O)Nc1ccc(C(F)(F)F)cc1	none (no result: BoNT-F LC inh, Autofluor counter, BoNT A protease, Anthrax LF prot)
CCCN(C)C[C@H]1Oc2ncc(-c3ccccc3F)cc2C(=O)N([C@@H](C)CO)C[C@H]1C	none (no result: BoNT-F LC inh, Autofluor counter, BoNT A protease, Anthrax LF prot)
CC1CCC(C(C)C)C(OC(=O)COC(=O)c2ccc(N)cc2)C1 (stereo unspecified)	none (no result: TcdB GH inh)
Cc1ccc(-n2c(Cc3ccccc3)n[nH]c2=S)cc1	Autofluor counter 22337 (no result: TcdB GH inh)
CCOC(=O)CC(=O)CSc1ccc2nnc(-c3ccc(C)cc3)n2n1	Autofluor counter 22080 (no result: TcdB GH inh)
COc1ccc(CN2C[C@H](O)COC[C@H]3O[C@@H](CC(=O)NCc4ccccc4Cl)CC[C@@H]32)cc1	none (no result: BoNT-F LC inh, Autofluor counter, BoNT A protease, Anthrax LF prot)
NC1CCCCC1N=Cc1c(O)n(CCc2ccc(F)cc2)c(=O)[nH]c1=O (stereo unspecified)	BoNT-F LC inh 45, Autofluor counter inconclusive (no result: TcdB GH inh)
CCOC(=O)N1CCN(C(=O)C(CC)c2ccccc2)CC1 (stereo unspecified)	none (no result: TcdB GH inh)
O=C(OCc1ccccc1)c1ccccc1	none
O=C(Cn1nnc(-c2ccc(N3CCOCC3)cc2)n1)OC1CCCCC1	Autofluor counter 21996 (no result: TcdB GH inh)
COCCOCCOCCC(=O)NC1CC2CCC1(C)C2(C)C (stereo unspecified)	Autofluor counter 21940 (no result: TcdB GH inh)
CCOc1ccc(C(=S)NC2CCCCC2)cc1	Autofluor counter 20072, BoNT A protease inconclusive (no result: TcdB GH inh)
CCOc1ccc(C2C(C#N)=C(N)SC(N)=C2C#N)c(OCC)c1	BoNT-F LC inh inconclusive, Autofluor counter 22485, BoNT A protease 44.2 (no result: TcdB GH inh)
COc1cc(NC(=O)NS(=O)(=O)c2ccc(C)cc2)cc(OC)c1	Autofluor counter 20395, BoNT A protease inconclusive (no result: TcdB GH inh)
COCCNC(=O)C[C@@H]1C[C@@H]2c3cc(NC(=O)c4cccnc4)ccc3O[C@@H]2[C@H](CO)O1	none (no result: BoNT-F LC inh, Autofluor counter, BoNT A protease, Anthrax LF prot)
C[C@H]1CN([C@@H](C)CO)S(=O)(=O)c2ccc(C#CC3CCCCC3)cc2O[C@H]1CN(C)C	none (no result: BoNT-F LC inh, Autofluor counter, BoNT A protease, Anthrax LF prot)
CCn1cc([N+](=O)[O-])c(C(=O)Nc2nc(-c3ccc(C)cc3)c(C)s2)n1	Autofluor counter 16716
O=C(CCN1CCN(c2ccccc2)CC1)c1ccc(Br)cc1	none
Cc1ccc(NC(=O)CCc2ccc(S(=O)(=O)N3CCOCC3)cc2)c(C)c1	Autofluor counter 20854, BoNT A protease inconclusive (no result: TcdB GH inh)
CCCS(=O)(=O)Nc1cc(C(F)(F)F)ccc1OCCOC	Autofluor counter 24565 (no result: TcdB GH inh)
Cc1nc2nc(C)c(CCC(=O)NCc3ccc4c(c3)OCO4)c(C)n2n1	Autofluor counter 17817, BoNT A protease inconclusive (no result: TcdB GH inh)
O=C(C[C@@H]1CC[C@H](NC(=O)Cc2cccnc2)[C@H](CO)O1)Nc1ccc(-c2ccccc2)cc1	none (no result: BoNT-F LC inh, Autofluor counter, BoNT A protease, Anthrax LF prot)
O=C(O)c1ccccc1OCCOCCOc1ccccc1C(=O)O	Autofluor counter 23112 (no result: TcdB GH inh)
CC(C)Cn1cc(C(=O)N2CCN(c3ccccn3)CC2)c2c3ccccc3n(C)c2c1=O	Autofluor counter 16320 (no result: TcdB GH inh)
Cc1noc(NS(=O)(=O)c2ccc(NC(=O)CSc3nnc(-c4ccccc4)n3C3CCCCC3)cc2)c1C	Autofluor counter 22405
